Reference: PubChem BioAssay (NCI)
About 79,000 compounds went through this panel and 15% of them were active in at least one assay; those are over-represented in the sample as a whole. Values without a mark were called inactive. Active and inactive are the calls of the source. Rule as the data show it: active = growth inhibition above about 70%; inactive = the rest.

Legend:
[1] = NCI Yeast Anticancer Drug Screen. Data for the rad52 strain (AID 147);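 also: 0% = growth of vehicle-treated control cultures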; details: S. cerevisiae rad52 mutant growth inhibition, active compounds read high
Outline: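 Vehicle-treated cultures served as the reference for growth inhibition of compound-exposed yeast bearing a DNA repair mutation.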

[2] = NCI Yeast Anticancer Drug Screen. Data for the wt1 strain (AID 149);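 also: 0% = growth of vehicle-treated wt1 cultures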; details: S. cerevisiae wt1 strain (SPY 50644) growth inhibition, active compounds read high
Outline: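 wt1 yeast, compound-treated; % growth inhibition vs vehicle control.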

[3] = NCI Yeast Anticancer Drug Screen. Data for the rad50EPP+ strain (AID 151);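 also: 0% = growth of vehicle-treated control cultures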; details: S. cerevisiae rad50 mutant strain, active compounds read high
Outline: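 In this screen, rad50EPP+ yeast were exposed to compounds. Growth inhibition was scored against vehicle-treated controls.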

[4] = NCI Yeast Anticancer Drug Screen. Data for the mgt1 strain (AID 153); details: S. cerevisiae mgt1 mutant growth inhibition, active compounds read high
Outline: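 mgt1 strain exposed; growth vs vehicle control recorded as inhibition.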

[5] = NCI Yeast Anticancer Drug Screen. Data for the rad50 strain (AID 155);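 also: 0% = growth of vehicle-only cultures of the same strain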; details: S. cerevisiae rad50 strain growth inhibition, active compounds read high
Outline: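 Genetically altered yeast (DNA repair pathway); compound treatment; growth inhibition vs vehicle ctrl.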

[6] = NCI Yeast Anticancer Drug Screen. Data for the mec2-1 strain (AID 157); details: S. cerevisiae mec2-1 strain, active compounds read high
Outline: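 Vehicle-treated cultures served as reference for growth inhibition of compound-exposed mec2-1 yeast.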

[7] = NCI Yeast Anticancer Drug Screen. Data for the rad14 strain (AID 159);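 also: 0% = growth of vehicle-treated control cultures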; details: S. cerevisiae rad14 strain growth inhibition, active compounds read high
Outline: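 Test compounds were applied to a repair-deficient yeast strain. Its growth was then compared with that of cultures given vehicle alone, and inhibition was expressed relative to those controls.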

[8] = NCI Yeast Anticancer Drug Screen. Data for the sgs1 mgt1 strain (AID 161);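 also: 0% = growth of cultures given vehicle only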; details: S. cerevisiae sgs1 mgt1 strain, active compounds read high
Outline: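 Genetically altered yeast, compound exposure, growth inhibition relative to vehicle.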

[9] = NCI Yeast Anticancer Drug Screen. Data for the CLN2oe strain (AID 163);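 also: 0% = growth of vehicle-only control cultures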; details: S. cerevisiae CLN2oe strain, active compounds read high
Outline: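 Inhibition relative to vehicle-treated yeast is reported. Cells: strain with genetic alteration in cell-cycle control, grown with compound.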

[10] = NCI Yeast Anticancer Drug Screen. Data for the cln2 rad14 strain (AID 165);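 also: 0% = growth equal to vehicle treated cultures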; details: S. cerevisiae cln2 rad14 strain, active compounds read high
Outline: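 Each compound was tested on cln2 rad14 yeast. Inhibition of growth was calculated against vehicle-exposed controls.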

[11] = NCI Yeast Anticancer Drug Screen. Data for the bub3 strain (AID 167); details: S. cerevisiae bub3 mutant strain, active compounds read high
Outline: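 Yeast carrying a defined mutation is treated with each compound, and growth is compared with that of vehicle-exposed cells to give inhibition.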

[12] = NCI Yeast Anticancer Drug Screen. Data for the wt2 strain (AID 169);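 also: 0% = growth of vehicle-treated yeast cultures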; details: S. cerevisiae wt2 strain growth inhibition, active compounds read high
Outline: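 Inhibition of yeast growth was determined after compound treatment, normalised to controls receiving only vehicle.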

[13] = NCI Yeast Anticancer Drug Screen. Data for the mlh1 strain (AID 171);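 also: 0% = growth of vehicle-treated control cultures of the same strain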; details: S. cerevisiae mlh1 strain growth inhibition, active compounds read high
Outline: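 Vehicle-normalised growth inhibition of a repair- or checkpoint-altered yeast strain following compound treatment.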

[14] = NCI Yeast Anticancer Drug Screen. Data for the sgs1 strain (AID 173);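 also: 0% = growth of vehicle-only control cultures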; details: S. cerevisiae sgs1 mutant, active compounds read high
Outline: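 Screen format: yeast with repair or checkpoint alterations, compound exposure, growth read relative to vehicle.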

[15] = NCI Yeast Anticancer Drug Screen. Data for the mlh1 rad18 strain (AID 175); details: S. cerevisiae mlh1 rad18 strain growth inhibition, active compounds read high
Outline: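 Vehicle-treated cultures served as the reference for growth inhibition in a yeast strain carrying DNA damage repair alterations exposed to each compound.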

[16] = NCI Yeast Anticancer Drug Screen. Data for the rad18 strain (AID 177); details: S. cerevisiae rad18 mutant growth inhibition, active compounds read high
Outline: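 Test articles were incubated with altered yeast defective in DNA damage repair. Results are given as inhibition of growth versus vehicle.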

[17] = at 5.0 µM (retest, dose inferred, filed as 0.5)
[18] = at 50.0 µM (retest, dose inferred, filed as 5.0)

COc1cc([C@@H]2c3cc4c(cc3[C@H](OC3OC5COC(C(C)C)OC5C(O)C3O)C3COC(=O)[C@@H]32)OCO4)cc(OC)c1O (stereo partly drawn)
growth inhibition ([1]; at 1.2 µM): -10%
growth inhibition ([1]; at 3.7 µM): -17%
growth inhibition ([1]; at 11.0 µM): -26%
growth inhibition ([1]; at 33.0 µM): 35%
growth inhibition ([1]; at 100.0 µM): 78% (active)
growth inhibition ([2]; at 1.2 µM): -25%
growth inhibition ([2]; at 3.7 µM): -31%
growth inhibition ([2]; at 11.0 µM): 12%
growth inhibition ([2]; at 33.0 µM): -18%
growth inhibition ([2]; at 100.0 µM): 9%
growth inhibition ([3]; at 1.2 µM): -15%
growth inhibition ([3]; at 3.7 µM): -19%
growth inhibition ([3]; at 11.0 µM): -46%
growth inhibition ([3]; at 33.0 µM): -41%
growth inhibition ([3]; at 100.0 µM): -37%
growth inhibition ([4]; at 1.2 µM): -31%
growth inhibition ([4]; at 3.7 µM): -8%
growth inhibition ([4]; at 11.0 µM): -32%
growth inhibition ([4]; at 33.0 µM): -29%
growth inhibition ([4]; at 100.0 µM): 22%
growth inhibition ([5]; at 1.2 µM): -22%
growth inhibition ([5]; at 3.7 µM): -32%
growth inhibition [5, 17]: 18%
growth inhibition ([5]; at 11.0 µM): -11%
growth inhibition ([5]; at 33.0 µM): 42%
growth inhibition [5, 18]: 96% (active)
growth inhibition ([5]; at 50.0 µM): 1.85%
growth inhibition ([5]; at 100.0 µM): 82% (active)
growth inhibition ([6]; at 1.2 µM): 4%
growth inhibition ([6]; at 3.7 µM): 1%
growth inhibition [6, 17]: 9%
growth inhibition ([6]; at 11.0 µM): -17%
growth inhibition ([6]; at 33.0 µM): -5%
growth inhibition [6, 18]: 47%
growth inhibition ([6]; at 50.0 µM): 22.4%
growth inhibition ([6]; at 100.0 µM): 34%
growth inhibition ([7]; at 1.2 µM): -14%
growth inhibition ([7]; at 3.7 µM): -27%
growth inhibition ([7]; at 11.0 µM): -11%
growth inhibition ([7]; at 33.0 µM): -22%
growth inhibition ([7]; at 100.0 µM): 8%
growth inhibition [8, 17]: -1%
growth inhibition [8, 18]: 32%
growth inhibition ([8]; at 50.0 µM): 28.6%
growth inhibition ([9]; at 1.2 µM): -3%
growth inhibition ([9]; at 3.7 µM): 3%
growth inhibition ([9]; at 11.0 µM): 3%
growth inhibition ([9]; at 33.0 µM): -22%
growth inhibition ([9]; at 100.0 µM): 7%
growth inhibition [10, 17]: 10%
growth inhibition [10, 18]: 9%
growth inhibition ([10]; at 50.0 µM): 13.6%
growth inhibition ([11]; at 1.2 µM): -66%
growth inhibition ([11]; at 3.7 µM): -39%
growth inhibition [11, 17]: 10%
growth inhibition ([11]; at 11.0 µM): -50%
growth inhibition ([11]; at 33.0 µM): -63%
growth inhibition [11, 18]: 21%
growth inhibition ([11]; at 50.0 µM): 8.5%
growth inhibition ([11]; at 100.0 µM): -2%
growth inhibition ([12]; at 1.2 µM): -58%
growth inhibition ([12]; at 3.7 µM): -40%
growth inhibition ([12]; at 11.0 µM): -45%
growth inhibition ([12]; at 33.0 µM): -19%
growth inhibition ([12]; at 100.0 µM): 83% (active)
growth inhibition ([13]; at 1.2 µM): -31%
growth inhibition ([13]; at 3.7 µM): -8%
growth inhibition ([13]; at 11.0 µM): -32%
growth inhibition ([13]; at 33.0 µM): -29%
growth inhibition ([13]; at 100.0 µM): 22%
growth inhibition ([14]; at 1.2 µM): -6%
growth inhibition ([14]; at 3.7 µM): -9%
growth inhibition ([14]; at 11.0 µM): 1%
growth inhibition ([14]; at 33.0 µM): -5%
growth inhibition ([14]; at 100.0 µM): 45%
growth inhibition [15, 17]: 18%
growth inhibition [15, 18]: 44%
growth inhibition ([15]; at 50.0 µM): -64.6%
growth inhibition ([16]; at 1.2 µM): 6%
growth inhibition ([16]; at 3.7 µM): -5%
growth inhibition ([16]; at 11.0 µM): 2%
growth inhibition ([16]; at 33.0 µM): -21%
growth inhibition ([16]; at 100.0 µM): 41%
